PP5 primary = PP5 (human) phosphatase inhibition | P53041 | purified PP5c, OMFP substrate fluorescence | inhibition, % at 6.7 µM | 320,000 compounds, 0.18% hits | AID 1987;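 active = inhibition above the campaign's mean inhibition across all tested compounds plus 3 SD, cut at about 9.5% in these data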;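 note: 0% = DMSO only and 100% = 100 µM cantharidin control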
PP1 inh = counter-screen for PP5 inhibitors: inhibitors of human PP1-alpha | purified PP1alpha, OMFP fluorescence | inhibition, % at 6.7 µM | 320,000 compounds, 0.9% hits | P62136;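 active = inhibition above the mean inhibition of all tested compounds plus 3 SD, computed separately for each screening campaign, cut at about 15% in these data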
PG9 binder = binds the HIV-1 gp120 antibody PG9 | 360,000 compounds, 0.43% hits | TR-FRET gp120-PG9 antibody binding | inhibition, % at 6.7 µM | AID 624416; in the data active = inhibition above about 8.5%
GASC-1 inh = blocks human GASC-1 demethylase activity; 330,000 compounds, 0.069% hits; GST-JMJD2C(1-420) H3K9me3 demethylation, DELFIA europium; Q9H3R0; AID 2099; inhibition, % at 2.35 µM;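 active = more than half of a compound's replicate wells show inhibition beyond 50%, single wells judged on their own value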;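 note: signal counts dimethyl H3K9 product captured on neutravidin plate; 0% = median of DMSO wells and 100% = 0.3 times that DMSO median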
Target sequence (Q9H3R0 1-420 limits assumed): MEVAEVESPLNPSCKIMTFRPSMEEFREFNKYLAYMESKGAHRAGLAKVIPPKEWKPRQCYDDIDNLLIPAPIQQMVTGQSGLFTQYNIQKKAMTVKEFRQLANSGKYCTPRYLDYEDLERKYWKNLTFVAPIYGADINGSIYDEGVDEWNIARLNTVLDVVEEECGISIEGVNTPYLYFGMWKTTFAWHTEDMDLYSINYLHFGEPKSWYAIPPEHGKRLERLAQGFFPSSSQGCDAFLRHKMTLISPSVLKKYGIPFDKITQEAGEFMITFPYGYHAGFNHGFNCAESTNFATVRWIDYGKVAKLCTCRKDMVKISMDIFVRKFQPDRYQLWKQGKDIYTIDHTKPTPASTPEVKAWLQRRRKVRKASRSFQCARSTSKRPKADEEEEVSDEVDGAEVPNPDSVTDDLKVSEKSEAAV
KLK7 zymogen act = activators of human kallikrein-7 zymogen; P49862; purified proKLK7, EDANS-DABCYL substrate fluorescence; 100% is mature enzyme control, 0% vehicle; activation, % at 7 µM; 370,000 compounds, 0.9% hits;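 active = activation above the mean of all tested compounds plus 3 SD, computed per campaign excluding outliers beyond control limits, cut at about 13% in these data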
NR1D1 modulator = modulators of human Rev-erb alpha DNA binding. Rev-erbα–FITC-DNA binding, fluorescence polarization, 90 min. activity, % at 10 µM. 370,000 compounds, 0.79% hits. AID 1259318;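 active = activity above about 14%, limit read from the data; passing the limit was not always enough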;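 note: 0% = DMSO wells with 35 nM protein and 100% = DMSO wells with 750 nM protein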
Rev-erbA confirm = Rev-erb alpha (human) modulation, hit confirmation. shares compounds with NR1D1 modulator. Rev-erb alpha FITC-DNA binding, fluorescence polarization, 90 min. activation, % at 25 µM. 3,000 compounds, 61% hits. AID 1259319;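 active = activation at or above a set limit, or at least 3 SD above the negative control mean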;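 note: 0% = 35 nM protein with DMSO and 100% = 750 nM protein high control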
RORg counter = counter-screen for Rev-erb alpha modulators: RORgamma DNA binding. shares compounds with NR1D1 modulator. purified RORgamma protein-FITC-DNA binding, fluorescence polarization. IC50, µM. 910 compounds, 8% hits. AID 1259320;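 active = Compounds whose fitted half-maximal concentration for disrupting protein-DNA binding is below 10 micromolar; the record names Rev-erb in its text, so the target is in doubt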
Numbers without * were called inactive. In the library only some 2.8% were active in any assay of this set; here they are far more common.

Screening CCOC(=O)c1sc2ncn(CC(=O)NCC3CCCO3)c(=O)c2c1C (centres undefined) returned PP5 primary 2, PP1 inh -1, PG9 binder 2, GASC-1 inh 6, KLK7 zymogen act 0 and NR1D1 modulator -1.
CC1CCC(NC(=O)c2cc3c(=O)n(C)c4ccccc4c3n2C)CC1 (centres undefined) was read as PP5 primary 0, PP1 inh -3, PG9 binder 0, GASC-1 inh 1, KLK7 zymogen act 0 and NR1D1 modulator -2.
COc1ccc(C(=O)OCC(=O)Nc2nc3c(F)c(F)c(F)cc3s2)cc1OC was read as PP5 primary -2, PP1 inh -4, PG9 binder 1, GASC-1 inh -5, KLK7 zymogen act 0, NR1D1 modulator 20* and Rev-erbA confirm 3.
O=C(Cn1sc2ccccc2c1=O)Nc1ccccc1 was read as PG9 binder 1, KLK7 zymogen act 0, NR1D1 modulator 15* and Rev-erbA confirm -4.
CC(=O)C1(C(=O)N2CCOCC2)CC(c2ccccc2C(F)(F)F)=NO1 (centres undefined) was read as KLK7 zymogen act 1 and NR1D1 modulator 4.
For COc1cc(Cn2c3ccc(NC(=O)NCc4ccc(F)cc4)cc3c(=O)n2C)ccc1F the results were PG9 binder 0, KLK7 zymogen act 3 and NR1D1 modulator 0.
Screening COc1ccc(-c2cc(C(F)F)n3ncc(C(=O)N4CCc5ccccc54)c3n2)cc1 returned PP5 primary 6, PP1 inh 4, PG9 binder -3, GASC-1 inh -2, KLK7 zymogen act 0 and NR1D1 modulator 11.
`COc1ccccc1-c1nnc(NC(=O)c2ccc3c(c2)OCO3)s1` gave PP5 primary -3, PP1 inh -2, PG9 binder 3, KLK7 zymogen act 0, NR1D1 modulator 55* and Rev-erbA confirm 10.
`CN(CCOc1ccccc1)CC(O)COCc1ccccc1F` (centres undefined) gave PP5 primary 0, PP1 inh 1, PG9 binder -3, GASC-1 inh 3, KLK7 zymogen act 0 and NR1D1 modulator -1.
`CCOC(=O)c1c(NC(=O)CSc2nc(C)cc(C)c2C#N)sc(C(C)=O)c1C` gave PP5 primary 1, PP1 inh 2, PG9 binder 2, GASC-1 inh 12, KLK7 zymogen act 0, NR1D1 modulator 35* and Rev-erbA confirm 17*.
For CCOC(=O)c1c2c3c(cccc3n(C)c1=O)C(=O)c1ccccc1-2 the results were PP5 primary 1, PP1 inh 0, PG9 binder 0, GASC-1 inh 2, KLK7 zymogen act -1 and NR1D1 modulator 10.
For CC(C)COc1ccc(C(=O)Nc2scc(-c3ccc(Cl)cc3Cl)c2C(N)=O)cc1 the results were PP5 primary 3, PP1 inh -6, PG9 binder -2, GASC-1 inh 71, KLK7 zymogen act 0, NR1D1 modulator 31* and Rev-erbA confirm 29*.
C#CCNc1cccc2c1S(=O)(=O)N[C@H](C)CO2 was read as PG9 binder 0, KLK7 zymogen act 0 and NR1D1 modulator 0.
For O=S1(=O)c2ccc(Br)cc2OC[C@H](c2ccccc2)N1Cc1ccccc1 the results were PG9 binder -1, KLK7 zymogen act -1 and NR1D1 modulator 2.
O=C([C@@H]1C[C@H]1c1ccccc1)N1CCC(Oc2cccnc2)CC1 was read as KLK7 zymogen act 1 and NR1D1 modulator 3.
COc1ccccc1N=Nc1nc(-c2ccccc2)c(-c2ccccc2)[nH]1 was read as PP5 primary 4, PP1 inh 5, PG9 binder -1, GASC-1 inh 3, KLK7 zymogen act -1, NR1D1 modulator 35*, Rev-erbA confirm 41* and RORg counter 1.1*.
Screening CCN(CC)c1ccc2c(c1)OC(N)=C(C#N)C2c1cccnc1 (centres undefined) returned PP5 primary 4, PP1 inh -4, PG9 binder -5, GASC-1 inh 14, KLK7 zymogen act 1, NR1D1 modulator 53* and Rev-erbA confirm 48*.
Screening O=c1ccc(-c2ccc(S(=O)(=O)N3CCN(c4cccc(Cl)c4)CC3)o2)n[nH]1 returned PP5 primary 0, PP1 inh -4, PG9 binder 3, GASC-1 inh -6, KLK7 zymogen act 0, NR1D1 modulator 76*, Rev-erbA confirm 86* and RORg counter inactive.
For CC(C)c1[nH]nc2c1C(c1ccc3c(c1)OCO3)NC2=O (centres undefined) the results were PG9 binder 0, KLK7 zymogen act 0, NR1D1 modulator 22* and Rev-erbA confirm -5.
O=S(=O)(c1ccccc1)N1CCN(Cc2ccccc2)c2ccccc21 was read as PG9 binder -2, KLK7 zymogen act 0, NR1D1 modulator 25* and Rev-erbA confirm 17*.
Cc1ccc(C(=O)N2N=C(c3ccccc3O)CC2c2ccccc2)cc1 (centres undefined) was read as PP5 primary 2, PP1 inh -2, PG9 binder 1, GASC-1 inh 2, KLK7 zymogen act 0, NR1D1 modulator 38* and Rev-erbA confirm 25*.
Screening Cc1cc(Br)cn2c(Cc3cccc(F)c3)c(-c3cccc(Cl)c3)nc12 returned PG9 binder 4, KLK7 zymogen act 1, NR1D1 modulator 19* and Rev-erbA confirm 8.
Screening O=C(Nc1ccc(O)c(-c2nc3ccccc3s2)c1)C1=COCCO1 returned PP5 primary -2, PP1 inh 4, PG9 binder 0, GASC-1 inh 5, KLK7 zymogen act -28, NR1D1 modulator 494*, Rev-erbA confirm 259* and RORg counter >40.
`Oc1ccccc1N=Nc1nc(-c2ccccc2)c(-c2ccccc2)[nH]1` gave PP5 primary 7, PP1 inh 17*, PG9 binder -20, GASC-1 inh -3, KLK7 zymogen act 0, NR1D1 modulator 25*, Rev-erbA confirm 33* and RORg counter >40.
`CC(=O)c1cnc2c(-c3cccc(Br)c3)cnn2c1C` gave PP5 primary 0, PP1 inh -1, PG9 binder 6, GASC-1 inh -4, KLK7 zymogen act 1, NR1D1 modulator 30*, Rev-erbA confirm 34* and RORg counter >40.
`COc1ccc(N2C[C@@]3(O)CC[C@@H](O)[C@@H](OC)[C@@H]3[C@@]2(C)[C@H](O)CC=C(C)C)cc1` gave PG9 binder 1, KLK7 zymogen act 0 and NR1D1 modulator -5.
For COc1ccccc1NC(=O)c1sc(NC(=O)c2ccco2)c(C#N)c1C the results were PP5 primary 0, PP1 inh -2, PG9 binder -2, GASC-1 inh 3, KLK7 zymogen act -1, NR1D1 modulator 104*, Rev-erbA confirm 47* and RORg counter >40.
Screening CCc1nnc(NC(=O)CSc2ncnc3c2oc2ccccc23)s1 returned PP5 primary 3, PP1 inh -1, PG9 binder -3, GASC-1 inh -1, KLK7 zymogen act -1, NR1D1 modulator 98* and Rev-erbA confirm 21*.
